Data reported in PubChem BioAssay (NCATS).
Values joined by “and” are separate entries in the source; they are usually repeats but may differ in a detail not shown here. Identical values can stand only once. Inconclusive results are not listed. Where a structure was tested more than once in an assay, its records may differ in their call. Active and inactive are the calls of the source. Unless noted, calls come from the whole dose curve; as a rule, active = well fitted curve in the direction sought with a large enough effect; inconclusive = small, poorly fitted or top-dose-only effect, or another doubt; inactive = no such curve, though single readings can be large; an effect the other way counts as inactive or inconclusive.

Columns and labels:
[1] = biological target: Phenylethanolamine N-methyltransferase (Homo sapiens) (UniProt P11086); assay: Confirmatory Screen for Target Class Profiling of Small Molecule Inhibitors of Methyltransferases (AID 1745852); settings: MTase-Glo luminescence, SAH detection, recombinant enzyme; measured here: PNMT max response; stronger effect = lower value
Chain of Phenylethanolamine N-methyltransferase (Homo sapiens) (P11086 whole entry, looked up): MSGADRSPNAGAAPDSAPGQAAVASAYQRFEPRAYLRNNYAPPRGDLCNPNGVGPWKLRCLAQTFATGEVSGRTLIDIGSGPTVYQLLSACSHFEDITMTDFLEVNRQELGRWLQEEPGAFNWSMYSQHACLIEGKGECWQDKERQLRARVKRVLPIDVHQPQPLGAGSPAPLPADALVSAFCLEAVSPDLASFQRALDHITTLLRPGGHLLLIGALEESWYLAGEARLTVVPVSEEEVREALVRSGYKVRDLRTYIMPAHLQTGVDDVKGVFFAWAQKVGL

[2] = biological target: Metallo-beta-lactamase type 2 (Klebsiella pneumoniae) (UniProt C7C422); assay: qHTS to identify inhibitors of the New Delhi Metallo-beta-lactamase (NDM): assay validation screen against the NCATS LOPAC Collection (AID 1794843); note: series mostly up to about 38 µM
Chain of Metallo-beta-lactamase type 2 (Klebsiella pneumoniae) (C7C422 whole entry, looked up): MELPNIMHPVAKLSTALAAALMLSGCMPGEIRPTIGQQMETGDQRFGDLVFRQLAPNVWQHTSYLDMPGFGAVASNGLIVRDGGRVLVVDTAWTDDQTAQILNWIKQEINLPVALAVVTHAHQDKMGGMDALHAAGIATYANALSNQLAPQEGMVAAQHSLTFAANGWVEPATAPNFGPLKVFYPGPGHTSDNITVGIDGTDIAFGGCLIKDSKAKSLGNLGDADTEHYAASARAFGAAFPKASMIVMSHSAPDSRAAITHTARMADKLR
Outline: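 Absorbance at 485 nm from nitrocefin turnover (50 uM solution added), read at plateau, gives the read-out. Compounds in DMSO were incubated first with 2 nM final NDM-1 in pH 7.0 HEPES buffer containing 1 uM ZnSO4 and 0.01% Tween20.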

[3] = biological target: Glutathione peroxidase 1 (Homo sapiens) (UniProt P07203); assay: Primary qHTS Assay for Inhibitors of Recombinant Selenoprotein Glutathione Peroxidase 1 (GPX1) (AID 1845191); note: nearly all actives have a fitted effect of over 65% in size; note: potency is the fitted concentration of half-maximal effect
Chain of Glutathione peroxidase 1 (Homo sapiens) (P07203 whole entry, looked up): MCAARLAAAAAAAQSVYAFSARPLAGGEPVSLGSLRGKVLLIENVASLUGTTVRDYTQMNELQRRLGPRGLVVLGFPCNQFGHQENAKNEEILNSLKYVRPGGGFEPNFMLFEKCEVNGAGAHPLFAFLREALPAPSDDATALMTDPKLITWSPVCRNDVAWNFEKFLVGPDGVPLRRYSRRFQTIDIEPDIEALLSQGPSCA
Outline: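 GPX1 10 nM, GR 100 nM, GSH 1 mM, NADPH 0.5 mM, CHP 0.5 mM (final). 30-min cpd preincubation, RT. Ex340/Em450 read t=0, t=15 min.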

[4] = biological target: Phospholipid hydroperoxide glutathione peroxidase GPX4 (Homo sapiens) (UniProt P36969); assay: Primary qHTS Assay for Inhibitors of Recombinant Selenoprotein Glutathione Peroxidase 4 (GPX4) (AID 1845192); note: nearly all actives have a fitted effect of over 65% in size; note: potency is the fitted concentration of half-maximal effect
Chain of Phospholipid hydroperoxide glutathione peroxidase GPX4 (Homo sapiens) (P36969 whole entry, looked up): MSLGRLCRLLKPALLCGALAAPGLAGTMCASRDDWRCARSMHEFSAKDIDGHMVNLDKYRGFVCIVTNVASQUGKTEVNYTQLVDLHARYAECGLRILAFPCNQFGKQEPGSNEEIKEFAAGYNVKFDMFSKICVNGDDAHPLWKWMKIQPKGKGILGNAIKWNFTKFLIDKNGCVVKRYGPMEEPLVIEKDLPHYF
Outline: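 qHTS, GR-coupled: GPX4 200 nM + cpd 30 min RT → GSH 1 mM, NADPH 0.5 mM, GR 100 nM → CHP 0.5 mM start; fluor 340/450 at t0 and t15 min; no-enzyme wells as control.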

[5] = Quantitative High-Throughput drug screen in 47 multiple myeloma cell lines against the NCATS MIPE library collection: Delta47_JCRB cell viability assay (AID 1918925; note: nearly all actives have a fitted effect of over 45% in size; note: potency is the fitted concentration of half-maximal effect)
Outline: (§1)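 We plated 500 myeloma cells per well, pinned in MIPE 4.0 compounds, and incubated for 48 hours at 37C. ATP was then quantified with CellTiter-Glo, with DMSO and media-only wells defining 100% and 0%.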

[6] = Quantitative High-Throughput drug screen in 47 multiple myeloma cell lines against the NCATS MIPE library collection: EJM_DSMZ cell viability assay (AID 1918926; note: nearly all actives have a fitted effect of over 30% in size; note: potency is the fitted concentration of half-maximal effect)
Outline: as §1

[7] = Quantitative High-Throughput drug screen in 47 multiple myeloma cell lines against the NCATS MIPE library collection: AMO1_DSMZ cell viability assay (AID 1918927; note: nearly all actives have a fitted effect of over 30% in size; note: potency is the fitted concentration of half-maximal effect)
Outline: as §1

[8] = biological target: Luciferin 4-monooxygenase (Photinus pyralis) (UniProt P08659); assay: Primary firefly luciferase (FLuc) qHTS assay for identification of artifact compounds. (AID 1845220); note: nearly all actives have a fitted effect of over 60% in size
Outline: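 Reaction readout was CCD-imaged luminescence, taken 5 min after adding 10 nM purified firefly enzyme to compound-treated wells holding 10 uM luciferin and ATP in pH 7.6 buffer.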

[9] = Primary fluorescence-based thiol-reactive (MSTI) qHTS assay for identification of artifact compounds. (AID 1845221);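 note: series mostly up to about 54 µM; thiol-reactive compounds lower the probe fluorescence signal; nearly all actives have a fitted effect of over 65% in size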
Outline: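 Probe: MSTI 4 uM, PBS pH 7.4, 2% DMSO. Incubation 1 h, RT, light-protected. Readout fluorescence 525/598 nm.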

[10] = system: Nanoluciferase (engineered Oplophorus gracilirostris luciferase); assay: Primary Nanoluciferase (NLuc) qHTS assay for identification of artifact compounds. (AID 1845222);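 note: NLuc secreted into diluted conditioned medium of S16 cells; series mostly up to about 54 µM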
Outline: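 Concentration-response data were obtained by luminescence after 5 min with Nano-Glo substrate at 1:100. The enzyme was diluted S16 NLuc-expressing cell medium, preincubated with compound for 15 min at RT. Curves were fitted with a 4-parameter Hill model.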

[11] = Primary redox qHTS assay for identification of artifact compounds. (AID 1845223)
Outline: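 Redox-cycling detection via DTT (250 uM final) oxidation coupled to Amplex Red (25 uM)/HRP (250 mU/mL) in HBSS. 15 min preincubation plus 30 min after DTT, room temperature. Ex/Em 525/598 nm; 4-parameter Hill fit against DMSO and 10 uM DA3003.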

[12] = NCATS anti-infectives library activity on HEK293 viability as a counter-qHTS vs the C. elegans viability qHTS (AID 1745854);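 note: HEK293 cells exposed to compounds for 24 hr before the viability read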
Outline: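 Compound titrations (final up to 41.7 uM) were incubated with HEK293 cells for 24 hr at 37C under 5% CO2. Viable cells were quantified with CellTiter-Glo after 10 min at ambient temperature.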

[13] = Quantitative High-Throughput drug screen in 47 multiple myeloma cell lines against the NCATS MIPE library collection: FR4_PLB cell viability assay (AID 1918924; note: nearly all actives have a fitted effect of over 35% in size; note: potency is the fitted concentration of half-maximal effect)
Outline: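 Relative luminescence from CellTiter-Glo served as the viability signal, referenced to DMSO-treated (100%) and cell-free medium (0%) controls. Treatment lasted 48 hours at 37C with 500 cells per well.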

[14] = Quantitative High-Throughput drug screen in 47 multiple myeloma cell lines against the NCATS MIPE library collection: ARP1_JJKsccF8 cell viability assay (AID 1918928; note: nearly all actives have a fitted effect of over 40% in size)
Outline: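 CellTiter-Glo luminescence after 48 h exposure gives viability, scaled between DMSO-only (100%) and media-only (0%) controls. Library compounds are pinned onto 500 myeloma cells per well, incubated at 37C with 5% CO2.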

[15] = NCATS anti-infectives library activity on the primary C. elegans qHTS viability assay (AID 1745855; calls by dose curve; note: potency is the fitted concentration of half-maximal effect)
Outline: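 Titration-based screen in worms: eggs hatched overnight in M9, L1 larvae fed TOP10 capsules in S medium with compound, incubated 21 °C for 7 days; fluorescent objects gated by size and intensity at days 0, 3 and 7.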

NC[C@H](O)c1ccc(O)c(O)c1
inactive: outcome [2] | Potency [3] | Potency [4] | Potency [5] | Potency [6] | Potency [7]
21.8%: activity [1]

CC(C)(Sc1ccc(CCN(CCCCC2CCCCC2)C(=O)NC2CCCCC2)cc1)C(=O)O
inactive and 6.4 µM (active): Potency [4]
inactive: outcome [2] | Potency [8] | Potency [9] | outcome [10] | outcome [11] | Potency [7]
-8.68%: activity [1]

CNC(=O)c1ccc(N2C(=S)N(c3ccc(C#N)c(C(F)(F)F)c3)C(=O)C2(C)C)cc1F
inactive: outcome [12] | Potency [3] | Potency [4] | Potency [13] | Potency [6] | Potency [14]

Cc1[nH]c(=O)c(C#N)cc1-c1ccc2nccn2c1
4.35%: activity [1]
inactive: outcome [2] | Potency [4] | Potency [13] | Potency [5] | Potency [6] | Potency [14]

c1ccc([C@H]2CN3CCSC3=N2)cc1
active: Potency [15] 5.15 µM
inactive: outcome [12] | outcome [2] | Potency [3] | Potency [4] | Potency [13] | Potency [6] | Potency [7] | Potency [14]

C[C@]1(c2nc3c(C(N)=O)cccc3[nH]2)CCCN1
inactive: outcome [12] | Potency [3] | Potency [4] | Potency [13] | Potency [6] | Potency [14]

Nc1nccc(-c2ccc3noc(-c4ccc(Cl)cc4)c3c2)n1
-0.0134%: activity [1]
inactive: Potency [3] | Potency [6]

COc1ccc2nc(S(=O)Cc3ncc(C)c(OC)c3C)[nH]c2c1 (configuration not stated)
5.08 µM (active) and inactive: Potency [3]
active: Potency [4] 11.4 µM | Potency [6] 18.7 µM
inactive: outcome [12] | Potency [13]

C#Cc1cccc(Nc2ncnc3cc(OCCOC)c(OCCOC)cc23)c1
active: Potency [13] 16.6 µM | Potency [5] 4.18 µM | Potency [6] 6.62 µM | Potency [7] 1.05 µM
inactive: Potency [15] | Potency [4] | Potency [8] | Potency [9] | outcome [10] | outcome [11]

O=C1CCC(N2C(=O)c3ccccc3C2=O)C(=O)N1 (configuration not stated)
inactive: outcome [12] | outcome [2] | Potency [4] | Potency [13] | Potency [5] | Potency [6]

Cn1cnc2c(F)c(Nc3ccc(Br)cc3Cl)c(C(=O)NOCCO)cc21
inactive: outcome [12] | Potency [3] | Potency [4] | Potency [8] | Potency [9] | outcome [10] | Potency [5]
active: Potency [7] 0.833 µM

CN1CCN(CCCN2c3ccccc3Sc3ccc(C(F)(F)F)cc32)CC1
inactive: outcome [12] | outcome [2] | Potency [4] | Potency [13] | Potency [6] | Potency [7]
active: Potency [5] 4.69 µM

N=c1nc(N2CCCCC2)cc(N)n1O
inactive: outcome [2] | Potency [3] | Potency [4] | Potency [13] | Potency [6] | Potency [7]

CC(C)NCC(O)COc1ccc(COCCOC(C)C)cc1 (configuration not stated)
inactive: outcome [2] | Potency [4] | Potency [14]

CC(C)C[C@H](NC(=O)[C@@H](O)[C@H](N)Cc1ccccc1)C(=O)O
active: Potency [5] 20.9 µM
inactive: outcome [2] | Potency [4] | Potency [7]

NC(N)=NC(=O)c1nc(Cl)c(N)nc1N
inactive: outcome [2] | Potency [3] | Potency [4] | Potency [6]
active: Potency [5] 8.33 µM | Potency [7] 14.8 µM

O=C1CCc2cc(OCCCCc3nnnn3C3CCCCC3)ccc2N1
inactive: outcome [2] | Potency [4] | Potency [13] | Potency [6] | Potency [7]

C[C@]12CCC(=O)C=C1CC[C@@H]1[C@@H]2[C@@H](O)C[C@@]2(C)[C@H]1CC[C@]2(O)C(=O)CO
inactive: outcome [2] | Potency [3] | Potency [4]

Cn1cnc([N+](=O)[O-])c1Sc1ncnc2nc[nH]c12
inactive: outcome [2] | Potency [3] | Potency [4] | Potency [6]
active: Potency [13] 0.418 µM

Nc1ccc(S(=O)(=O)Nc2ccnn2-c2ccccc2)cc1
inactive: outcome [2] | Potency [3] | Potency [4] | Potency [5] | Potency [6] | Potency [7]

CNC[C@H](O)c1cccc(O)c1
inactive: outcome [2] | Potency [4] | Potency [13] | Potency [5] | Potency [6] | Potency [7] | Potency [14]

O=C(O)COCCN1CCN(C(c2ccccc2)c2ccc(Cl)cc2)CC1 (configuration not stated)
inactive: outcome [2] | Potency [4] | Potency [13]

Cc1oncc1C(=O)Nc1ccc(C(F)(F)F)cc1
inactive: outcome [2] | Potency [3] | Potency [4] | Potency [13] | Potency [7]
active: Potency [6] 20.9 µM

O=C(Nc1nc2ccccc2n1CCN1CCOCC1)c1cccc([N+](=O)[O-])c1
active: Potency [6] 4.18 µM | Potency [7] 4.18 µM
inactive: outcome [2] | Potency [3] | Potency [4]

Nc1nc2ccc(OC(F)(F)F)cc2s1
inactive: outcome [2] | Potency [3] | Potency [4] | Potency [6]
active: Potency [5] 13.2 µM

C1COC(NC(C2CC2)C2CC2)=N1
inactive: outcome [2] | Potency [3] | Potency [4] | Potency [13] | Potency [6]

NS(=O)(=O)c1cc2c(cc1Cl)NC=NS2(=O)=O
inactive: outcome [2] | Potency [3] | Potency [4] | Potency [13] | Potency [7] | Potency [14]

O=c1n(CCCN2CCN(c3cccc(Cl)c3)CC2)nc2ccccn12
inactive: outcome [2] | Potency [3] | Potency [4] | Potency [5] | Potency [6] | Potency [7]

CCOC(=O)N1CCC(=C2c3ccc(Cl)cc3CCc3cccnc32)CC1
inactive: outcome [2] | Potency [3] | Potency [4] | Potency [7]
